Assay results: PubChem BioAssay (NCI)
Several values for one entry are separate records, joined by “and”; a condition that tells them apart may be missing. Equal entries are not always repeated. This is part of a sample that, as a whole, favours compounds with a hit. Of some 79,000 tested, about 15% had one in any assay. Where a structure was tested more than once in an assay, its records may differ in their call. Activity calls are given as the source filed them. Cut-off read from the data, not from the text of the source: active = growth inhibition above about 70%; inactive = the rest.

Test: NCI Yeast Anticancer Drug Screen. Data for the rad50 strain (AID 155);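 note: 0% = growth of vehicle-only cultures of the same strain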
Settings: S. cerevisiae rad50 strain growth inhibition, stronger effect = higher value
Protocol: Growth inhibition of yeast strains with defined genetic alterations is measured as a screen for potential anti-cancer activity. Selected strains with alterations in DNA damage repair or cell cycle control were exposed to compounds and growth inhibition was measured relative to vehicle treated controls. The strain used in this assay is rad50

[1] = at 5.0 µM (retest, dose inferred, filed as 0.5)
[2] = at 50.0 µM (retest, dose inferred, filed as 5.0)

Structure (SMILES)	growth inhibition [1]	growth inhibition [2]	growth inhibition (at 50.0 µM)
OC(C/C=C/c1ccccc1)(c1ccccc1)c1ccccc1	3% (inactive)	39% (inactive)	97% (active) and 97.5% (active)
NC(CCCCNC(=O)c1ccccc1)C(=O)O (configuration not stated)	-1% (inactive)	4% (inactive)	17.2% (inactive) and -18.6% (inactive)
Oc1ccccc1C=Nc1ccccc1O	22% (inactive)	32% (inactive)	59.2% (inactive) and 56.2% (inactive)
CN(C)CCNc1ccc(CO)c2oc3ccc(O)cc3c(=O)c12	17% (inactive)	41% (inactive)	26.5% (inactive)
c1ccc(-c2conc2-c2ccccc2)cc1	-22% (inactive)	95% (active)	60.8% (inactive)
CN1C(c2ccccc2)CC(=NOCc2ccccc2)CC1c1ccccc1 (configuration not stated)	83% (active)	96% (active)	78.5% (active)
Cc1cc(C)[nH]c(=O)n1	-2% (inactive)	16% (inactive)	-22.4% (inactive) and 84.2% (active)
Cc1nc2cc(Cl)ccc2n1-c1ccccc1	39% (inactive)	92% (active)	66.9% (inactive)
CC[N+](C)(C)c1ccccc1	42% (inactive)	90% (active)	61.8% (inactive)
O=C(CC(=O)CC(O)(c1ccccc1)c1ccccc1)CC(=O)c1ccccc1	-4% (inactive)	95% (active)	98.4% (active)
CCOC(CN=c1nc(N(C)C)ss1)OCC	1% (inactive)	-20% (inactive)	2.75% (inactive)
CCOC(=O)c1ccc(NCc2ccc3ccccc3n2)cc1	-3% (inactive)	15% (inactive)	71.6% (active)
N#CC1Sc2ccccc2N1C(=O)OCc1ccccc1 (configuration not stated)	7% (inactive)	86% (active)	90.1% (active)
CCCCCCCCCCCCCCCC(=O)NCC[N+](C)(C)C	33% (inactive)	99% (active)	99.5% (active)
